This note sets out measurements from ChEMBL document CHEMBL1157539, “Thousands of chemical starting points for antimalarial lead identification” (Nature, 2010).

Common to all, as to type: functional
The subject of assay [1] is Plasmodium falciparum. The assay is described as follows: GSK_TCMDC: Inhibition of Plasmodium falciparum 3D7 in whole red blood cells, using parasite LDH activity as an index of growth. Test compounds present at 2uM.
For assay [2], the system named is Plasmodium falciparum. The assay is described as follows: GSK_TCMDC: Inhibition of Plasmodium falciparum Dd2 in whole red blood cells, using parasite LDH activity as an index of growth. Test compounds present at 2uM.
In assay [3] the test system is HepG2. The assay is described as follows: GSK_TCMDC: Percent inhibition of human HepG2 cell line. Test compounds present at 10uM.

Turning to `Cc1nn(C)cc1C(C)Nc1nncc(-c2ccc(C(F)(F)F)cc2)n1` (configuration not stated), the Inhibition in assay [1] worked out at 100%; in assay [2], 99%; in assay [3], 0%.

For the molecule `CCC(C)NC(=O)CN1CN(c2ccccc2)C2(CCN(C(=O)c3ccc(-c4ccccc4)cc3)CC2)C1=O` (configuration not stated), the Inhibition in assay [1] came to 100%; in assay [2] it was 100%; in assay [3], 0%.

Turning to `CC(=O)Nc1ccc(CN(Cc2ccc(C)cc2)Cc2cccc(Oc3ccccc3)c2)cc1`, the Inhibition in assay [1] was 84%; in assay [2], 87%; in assay [3], 34%.

Turning to `O=C(Nc1ccon1)c1cc(-c2cccnc2)nc2ccc(Cl)cc12`, the Inhibition came out at 98% in assay [1], 76% in assay [2] and 0% in assay [3].

Consider `CCC(C)c1ccc(-n2c(Nc3ccccc3)nc3cc(S(N)(=O)=O)ccc32)cc1` (configuration not stated), for which the Inhibition came out at 88% in assay [1], 28% in assay [2] and 0% in assay [3].

For the molecule `O=C(CCC1CCCCC1=O)c1ccccc1` (configuration not stated), the figures for the Inhibition in assay [1], in assay [2] and in assay [3] were 91%, 3% and 0%, respectively.

Take `NC(=O)c1cccc(C(=O)Nc2cccc(-c3csc(-c4nc5ccccc5[nH]4)c3)c2)c1`: the Inhibition in assay [1] came out at 100%; in assay [2], 92%; in assay [3], 16%.

Regarding `COc1ccc2nccc([C@@H](O)CN3CCC(NCc4ccc5sc(=O)[nH]c5c4)CC3)c2c1.O=C(O)C(=O)O`, the Inhibition came to 98% in assay [1], 0% in assay [2] and 1% in assay [3].

On to `CC(C)(C)NC(=O)c1ccc(Oc2ccc(OC(F)(F)F)cc2)c(NC(=O)C(C)(C)C)c1`, for which the figures for the Inhibition in assay [1], in assay [2] and in assay [3] were 89%, 2% and 0%, respectively.

Consider `CCc1c(C)c(C#N)c2nc3ccccc3n2c1NCc1ccco1`, for which the Inhibition in assay [1] came out at 99%; in assay [2] it was 90%; in assay [3], 0%.

As to `Cl.O=C(NC1CCC(CCN2Cc3cccc(C(F)(F)F)c3C2)CC1)c1cccc(-c2cccnc2)c1` (configuration not stated), the Inhibition in assay [1] came to 100%; in assay [2], 67%; in assay [3], 26%.

Regarding `CCN(CC)CCCN(C(=O)Nc1cc(F)cc(F)c1)c1nc(-c2ccc(F)cc2)cs1`, the Inhibition is given as 82% in assay [1] and 27% in assay [3].

Regarding `Cc1cccc2nc(-c3ccc(-c4ccc(CN5CC(C)OC(C)C5)cc4)cc3)[nH]c12.O=C(O)C(F)(F)F` (configuration not stated), the Inhibition in assay [1] was 97%; in assay [2], 96%; in assay [3] it was 37%.

For the molecule `COc1ccc2nccc([C@@H](O)CN3CCC(NC(=O)/C=C/c4ccc5ccccc5n4)CC3)c2c1`, the values for the Inhibition in assay [1], in assay [2] and in assay [3] were 91%, 9% and 12%, respectively.

For `Cc1ccc(Nc2nc(N/N=C/c3ccccc3[N+](=O)[O-])nc(Nc3ccc([N+](=O)[O-])cc3)n2)cc1C`, the Inhibition is reported as 100% in assay [1], 81% in assay [2] and 4% in assay [3].

With `Nc1ccc(-c2ccc3ccnc(N)c3c2)cn1.O=C(O)C(F)(F)F`, the Inhibition in assay [1] came out at 100%; in assay [2], 100%; in assay [3], 43%.

As to `CCCCCn1c(Sc2ccc(C#N)c([N+](=O)[O-])c2)nnc1-c1ccc(OC)cc1`, the Inhibition amounted to 88% in assay [1], 44% in assay [2] and 8% in assay [3].

As for `CC(C)(CC1CCCCC1)NC(=O)[C@H](CC1CCCCC1)Nc1ccc(C#N)c2ccccc12.O=C(O)C(F)(F)F`, the Inhibition in assay [1] stood at 98%; in assay [2], 52%; in assay [3], 14%.

On to `CC(C)c1cc(N)c2cc(NC(=O)COCC(=O)Nc3ccc4nc(C(C)C)cc(N)c4c3)ccc2n1`, for which the values for the Inhibition in assay [1], in assay [2] and in assay [3] were 95%, 95% and 0%, respectively.

On to `COc1cccc2cc(C(=O)N[C@@H](CC(C)C)C(=O)N[C@H](C=NNC(=O)OC(C)(C)C)CC(C)C)oc12`, for which the figures for the Inhibition in assay [1], in assay [2] and in assay [3] were 88%, 57% and 8%, respectively.

Consider `CN1CCCC1CCOc1ccc2c(c1)N(C(=O)Nc1cc(Br)cc(C(F)(F)F)c1)CC2.O=C(O)C(F)(F)F` (configuration not stated), for which the Inhibition in assay [1] worked out at 100%; in assay [2], 97%; in assay [3], 13%.

Consider `CN(C)Cc1ccc(CNC2CCN(Cc3ccccc3Cl)CC2)cc1.O=C(O)C(F)(F)F`, for which the Inhibition in assay [1] was 82%; in assay [3], 23%.

As for `Cc1cnccc1/C=C/c1cccc(OCCCN2CCc3ccc(S(C)(=O)=O)cc3CC2)c1`, the Inhibition in assay [1] stood at 92%; in assay [2], 72%; in assay [3] it was 1%.

As for `CS(=O)(=O)c1ccc(CCNCc2ccc(-c3ccc(CN(C(=O)c4ccco4)C4CCN(Cc5ccccc5)CC4)cc3)nc2)cc1.O=C(O)C(F)(F)F`, the Inhibition in assay [1] was 85%; in assay [2], 38%; in assay [3], 13%.

On to `c1ccc(C23NC(=Nc4nc5ccccc5[nH]4)NC2(c2ccccc2)NC(=Nc2nc4ccccc4[nH]2)N3)cc1` (configuration not stated), for which the Inhibition worked out at 97% in assay [1], 89% in assay [2] and 2% in assay [3].

For the molecule `Cc1cccc(C(=O)Nc2ccnc(N(C)CCCN(C)Cc3cccc(C#N)c3)c2)c1.O=C(O)C(F)(F)F`, the Inhibition amounted to 92% in assay [1], 12% in assay [2] and 1% in assay [3].

For the molecule `O=C(NNC(=O)c1ccc(CN2CCC(c3nc4ccccc4[nH]3)CC2)cc1)Nc1ccc(Oc2ccccc2)cc1.O=C(O)C(F)(F)F`, the Inhibition in assay [1] amounted to 86%; in assay [3] it was 0%.

As to `CN(C)Cc1cccc(-c2ccc(NC(=O)c3ccc4c(=O)n(Cc5cnn(C)c5)cnc4c3)cc2)c1`, the Inhibition in assay [1] is on record as 80%; in assay [3], 12%.

In the case of `COc1ccc(/N=C(\N)Nc2ccccc2)nc1Cc1ccccc1`, the Inhibition in assay [1] was 81%; in assay [3], 17%.

For `COc1cc2ncnc(Nc3ccc(OC(F)(F)c4ccccc4)cc3)c2cc1OC.Cl`, the Inhibition in assay [1] came out at 91%; in assay [3], 14%.

As for `Cl.Oc1cccc(Nc2ccnc3cc(-c4nccs4)ccc23)c1`, the Inhibition in assay [1] is 98%; in assay [3], 0%.

Take `C=CCOc1cc(Cc2cnc(N)nc2N)cc(OC)c1OC.Cl`: the Inhibition in assay [1] came out at 81%; in assay [3] it was 0%.

As for `COc1cccc(-c2cc3c(NCc4ccncc4)nccc3s2)c1`, the figures for the Inhibition in assay [1] and in assay [3] were 87% and 0%, respectively.

Turning to `CC1CN(c2ccc3[nH]cc(Sc4ccc(-c5cccs5)cc4)c3c2)CC(C)N1.Cl` (configuration not stated), the Inhibition in assay [1] turned out to be 89%; in assay [3], 29%.

`O=C(CN1C(=O)CC1S(=O)(=O)Cc1ccco1)NCCCCCCc1ccc(F)cc1` (configuration not stated): the Inhibition in assay [1] is recorded as 95%; in assay [3], 0%.

For the molecule `O=C(O)CCSc1ncnc2[nH]cnc12`, the Inhibition in assay [1] turned out to be 100%; in assay [3], 7%.

For the molecule `CC(=O)Nc1cccc(Nc2c3ccccc3nc3ccccc23)c1`, the results for the Inhibition in assay [1] and in assay [3] were 82% and 31%, respectively.

With `O=C(Nc1cccc(-c2nn3ccccc3c2-c2ccnc(Nc3cccc(F)c3)n2)c1)C1CCCCC1`, the Inhibition in assay [1] was 85%; in assay [3], 44%.

For the molecule `O=[N+]([O-])c1ccc(-n2nc(-c3cccnc3)n(Cc3ccco3)c2=S)c(Cl)c1`, the Inhibition in assay [1] is 95%; in assay [3], 13%.

With `CC1(C)C(=O)N=C2C1=C(O)C(=O)c1ccccc12`, the Inhibition in assay [1] is given as 93%; in assay [3], 0%.

As for `Cc1ccccc1Oc1ccc(Nc2ccnc(Nc3cccc(C(N)=O)c3)n2)cc1C(F)(F)F.Cl`, the Inhibition turned out to be 81% in assay [1] and 9% in assay [3].

Take `COc1cc(CCNCC(O)c2ccc([N+](=O)[O-])c(OCc3ccccc3)c2)cc(OC)c1OC.Cl` (configuration not stated): the Inhibition came out at 98% in assay [1] and 11% in assay [3].

Turning to `S=C(Nc1ccc(Cl)cc1)Nc1ccc(Nc2ccccc2)cc1`, the Inhibition was determined as 84% in assay [1] and 14% in assay [3].

For the molecule `CC(CC1CCCCC1)NCc1ccccc1OCCC(=O)N1CCCC1C(N)=O` (configuration not stated), the Inhibition in assay [1] is 97%; in assay [3], 5%.

Turning to `NC(=O)c1sc(-n2cnc3ccc(C(=O)NCCN4CCOCC4)cc32)cc1OCc1ccccc1C(F)(F)F.O=CO`, the Inhibition in assay [1] is 81%; in assay [3], 0%.

Consider `C[C@H]1CN(Cc2ccc(-c3cccc(CNC(=O)c4cccc(C(=O)c5ccc(Cl)c(Cl)c5)c4)c3)s2)CCN1.O=C(O)C(F)(F)F`, for which the Inhibition in assay [1] came to 99%; in assay [3] it was 3%.

With `O=C(Nc1cccc(Cl)c1)c1cc2ccccc2cc1O`, the Inhibition was 97% in assay [1] and 4% in assay [3].

For the molecule `COc1cc2c(cc1C(F)(F)F)N(C(=O)Nc1ccc(Br)cn1)CC2`, the values for the Inhibition in assay [1] and in assay [3] were 97% and 16%, respectively.

Take `O=C(Nc1ccc(OC2CCN(CC3CC3)CC2)c(Cl)c1)c1ccc2ncccc2c1.O=C(O)C(F)(F)F`: the Inhibition in assay [1] stood at 84%; in assay [3], 19%.

`CCn1c(-c2nonc2N)nc2c(-c3cccc(NC(=O)NCc4ccccc4)c3)ncc(OCCCN)c21.O=C(O)C(F)(F)F`: the Inhibition is 99% in assay [1] and 5% in assay [3].

Regarding `c1ccc2sc(-c3csc(Nc4ccncc4)n3)nc2c1`, the results for the Inhibition in assay [1] and in assay [3] were 86% and 0%, respectively.

In the case of `COc1cc(OC)cc(C(=O)Nc2nc(-c3ccc(NC(=O)c4ccccc4)cc3)cs2)c1`, the Inhibition was found to be 88% in assay [1] and 16% in assay [3].

`Cc1nc(Nc2ccc(F)cc2)nc(N2CCc3ccccc3[C@@H]2C)c1C.Cl`: the Inhibition was 92% in assay [1] and 12% in assay [3].

Take `COc1ccc(CCN2CC[C@H](CNc3nc(-c4ccccc4)nc4ccccc34)C2)cc1S(N)(=O)=O.O=C(O)C(F)(F)F`: the Inhibition in assay [1] is reported as 85%; in assay [3], 54%.

Turning to `CN1CCC(N2CCN(C(=O)c3cccc(-c4cccc(-c5nc6ccccc6[nH]5)c4)c3)CC2)CC1`, the Inhibition came out at 100% in assay [1] and 10% in assay [3].

For `CCc1cc(-c2n[nH]c(C(F)(F)F)c2-c2ccccc2)c(O)cc1OC`, the Inhibition was 84% in assay [1] and 9% in assay [3].

For the molecule `N#Cc1cc(N(CCCOc2cccc(OC(F)(F)F)c2)Cc2ccccc2C(F)(F)F)ccc1C(F)(F)F`, the Inhibition in assay [1] is 94%; in assay [3] it was 2%.

Consider `O=c1ccc2ccc(O)c(O)c2o1` [DAPHNETIN], for which the Inhibition was 85% in assay [1] and 4% in assay [3].

As to `CC(=O)Nc1ccc(CN2CCc3ccc(NS(=O)(=O)c4ccc(-c5cccc(C(F)(F)F)c5)cc4)cc3CC2)s1`, the Inhibition came out at 82% in assay [1] and 23% in assay [3].

Regarding `Cc1csc2nc(C(C)c3ccc(NC(=O)c4cccs4)cc3)oc(=O)c12` (configuration not stated), the results for the Inhibition in assay [1] and in assay [3] were 90% and 0%, respectively.

In the case of `CC(C)CN1C(=O)C(c2ccc(F)c(F)c2)=C(O)C1c1ccccc1` (configuration not stated), the Inhibition stood at 94% in assay [1] and 0% in assay [3].

Consider `COc1ccc2c(c1)C(C)(CCCN(C)C)C(=O)N2C.O=C(O)C(=O)O` (configuration not stated), for which the results for the Inhibition in assay [1] and in assay [3] were 93% and 8%, respectively.

On to `O=C(Nc1ccc(C(F)(F)F)cc1)c1cc(Cl)cc2nc(C(F)(F)F)[nH]c12`, for which the Inhibition is given as 100% in assay [1] and 86% in assay [3].

Consider `CC(C)C(=O)NC(NC(=S)Nc1ccc(Br)cc1)C(Cl)(Cl)Cl` (configuration not stated), for which the Inhibition in assay [1] turned out to be 93%; in assay [3] it was 0%.

Turning to `COc1ccc(NC(=O)c2ccc(-c3cccc(OCc4ccccc4)c3)cc2)cc1N1CCN(C)CC1`, the Inhibition in assay [1] worked out at 85%; in assay [3] it was 29%.

With `CCS(=O)(=O)c1ccc(/C(=N/OC)c2ccc[nH]2)cc1`, the Inhibition is listed as 85% in assay [1] and 0% in assay [3].

In the case of `CCN(CC)CCCC(C)Nc1ccnc2cc(Cl)ccc12.O=P(O)(O)O.O=P(O)(O)O` (configuration not stated) [CHLOROQUINE PHOSPHATE], in assay [2], the Inhibition is 96%.

As usually defined, the Inhibition is the change of the read-out against control, counted positive when it falls. Lower therefore signals a response near the control.
